# Test results: PubChem BioAssay (NCATS)
# Results filed as inconclusive are left out. Values without a mark were called inactive. Calls of active or inactive are those of the source. Calls come from the whole dose curve; as a rule, active = well fitted cell-killing curve with a large enough effect; inconclusive = small, poorly fitted or top-dose-only effect; inactive = flat fitted curve, though single readings scatter.
# Test: Cellular viability qHTS for adrenocortical cancer (ACC) cell line NCI-H295R (AID 1963990); note: nearly all actives have a fitted effect of over 60% in size
# Settings: CellTiter-Glo ATP luminescence, 48 h; series mostly up to 46.1 µM; activity change, negative = viability loss: at the top concentration
# Text: PI: Naris Nilubol, MD Surgical Oncology Program, National Cancer Institute (NCI) National Institute of Health (NIH), Bethesda, Maryland Adrenocortical cancer (ACC) is a rare malignancy with poor survival outcomes and few treatment options. Currently, mitotane is the only FDA-approved therapy for ACC. Although adjuvant radiation therapy is rarely utilized, it has the potential to improve survival in select cases. Through a quantitative high-throughput drug screen (qHTS), we identified auranofin (AF), a thioredoxin reductase (TXNRD) inhibitor, as a promising candidate drug. This study aims to evaluate whether AF can enhance the efficacy of radiation therapy in the treatment of ACC. Two human ACC cell lines, SW-13 and NCI-H295R, were screened using the National Center for Advancing Translational Sciences (NCATS) Pharmaceutical Collection (NPC) and the Mechanism Interrogation PlatE (MIPE) library (~4,991 compounds). CellTiter-Glo (Cat # G7570, Promega, Madison, WI) was utilized to measure cell viability. Described herein are the results of the corresponding viability assay.
# PROTOCOL TABLE (as described by Inglese J, Shamu CE and Guy RK. 2007) SEQUENCE No. (e.g., 1, 2, 3, etc.); […] (e.g., Cells, Incubation, Reagent, etc.); VALUE; DESCRIPTION. 1; Cells; 5 uL; white, solid-bottom, 1536-well tissue-culture treated plates. 2; Time; overnight culture at 37C with 5% CO2. 3; Compounds and control; 23 nL; Kalypsis pin tool (Wako USA) equipped with a 1536-well pin head to transfer to the assay plates. 4; Time; 48 hours; 37C with 5% CO2. 5; Reagent; 4 uL; CellTiter-Glo luminescent substrate mix. 6; Time; 20 min at room temperature. 7; Detection; Luminescence; ViewLux plate reader NOTES (numbers refer to Sequence numbers above) 1. NCI-H295R cells were harvested from a T175 flask and resuspended in ITS-supplemented DMEM serum-free medium at a concentration of 300 000 cells/mL. Then 5 uL of resuspended cells were dispensed into each well of white, solid-bottom, 1536-well tissue-culture-treated plates using a multidrop combi dispenser. The plates were covered with stainless steel gasket lids. 2-3. The plates were cultured overnight at 37C with 5% CO2. Twenty-three nL of compounds (eight selected concentrations from the NPC / MIPE) or positive control (10 mM stock of bortezomib) in DMSO was transferred to each well of the assay plate using a pin tool (Kalypsys, San Diego, CA, USA). The final concentration of the compounds in the 5 uL assay volume ranged from 0.5 nM to 46 uM. 4-6. After 48 hours of incubation at 37C and 5% CO2, 4 uL of CellTilter-Glo luminescent substrate mix (Promega, Madison, WI, USA) was added to each well. Then the plates were incubated for 20 minutes at room temperature. 7. After incubation, luminescence was measured using a ViewLux plate reader (PerkinElmer, Waltham, MA, USA) with a clear filter was used to measure the number of metabolically competent cells. To determine compound activity in the qHTS assay, the titration-response data for each sample was plotted and modeled by a four-parameter logistic fit yielding IC50 and efficacy (maximal response) values. Raw plate reads for each titration point were normalized relative to positive control ([…], 100% inhibition) and DMSO-only wells (basal, 0%). REFERENCES: Inglese J, Shamu CE and Guy RK, Reporting data from high throughput screening of small molecule libraries, Nature Chemical Biology, 2007, 3(8): 438-441. doi.org/10.1038/nchembio0807-438.
SMILES,"activity change, negative = viability loss",Potency
CCN(CC)CCN1C(=O)CN=C(c2ccccc2F)c2cc(Cl)ccc21,-2.28%,–
O=c1n(Cl)c(=O)n(Cl)c(=O)n1Cl,-8.59%,–
CC(C(=O)c1ccccc1)N(C)C (stereo not given),0.192%,–
COC(=O)[C@@H](N)CCCN/C(N)=N/[N+](=O)[O-],-14%,–
CCOc1ccccc1-n1c(C(C)N2CCN(C(=O)COc3ccc(Cl)cc3)CC2)nc2ccccc2c1=O (stereo not given),–,0.891 µM (active)
COc1ccc2c3c1O[C@H]1[C@H](O)CC[C@H]4[C@@H](C2)N(C)CC[C@@]341,-16.4% [at 92.7 µM],–
CCc1cc2c(s1)-n1c(C)nnc1CN=C2c1ccccc1Cl,-1.4%,–
CCN[C@@H](C)Cc1ccccc1,-15.4% [at 92.7 µM],–
C[C@H]1CCC/C=C/C2C[C@H](O)C[C@H]2[C@H](O)/C=C/C(=O)O1 (stereo not given in full),–,0.224 µM (active)
Cc1ccc2c(c1)C1CN(C)CCC1N2 (stereo not given),-27.1% [at 20 µM],–
C[C@]12Cc3cn[nH]c3C[C@@H]1CC[C@@H]1[C@@H]2CC[C@@]2(C)[C@H]1CC[C@]2(C)O,-8.1%,–
CCCCCCCCCC(CC)c1ccc(S(=O)(=O)O)cc1 (stereo not given),–,25.1 µM (active)
COP(=S)(OC)Oc1cc(Cl)c(Cl)cc1Cl,-6.16%,–
CCC(=O)OC1(c2ccccc2)CCN(C)CC1,-9.95% [at 92.7 µM],–
CN1CCC(O)(c2ccc(F)cc2)C(C(=O)c2ccc(F)cc2)C1 (stereo not given),0.871%,–
Clc1ccccc1C(c1ccccc1)(c1ccccc1)n1cccn1,-2.66%,–
CNCC(O)c1ccc(O)cc1 (stereo not given),–,inactive
N#CC(C#N)=Cc1ccc(O)c(O)c1,-16.7%,–
N[C@@H]1C[C@H]1c1ccccc1,1.22%,–
CCCCCCC(=O)CCCCCC/C=C/C[C@@H](O)[C@H](O)[C@@](N)(CO)C(=O)O,-13.6% [at 20 µM],–

SMILES,"activity change, negative = viability loss",Potency
Cc1cccc(C)c1NC(=O)CN1CCCC1=O,–,inactive
COc1cc(CC#N)cc(OC)c1OC,-7.54%,–
Clc1ccc(CSC(Cn2ccnc2)c2ccc(Cl)cc2Cl)cc1 (stereo not given),–,4.11 µM (active)
COC(C)(C)CCCC(C)C/C=C/C(C)=C/C(=O)OC(C)C (stereo not given),-6.51%,–
COC1=C[C@@H]2[C@@H]3Cc4ccc(OC)c(O)c4[C@]2(CCN3C)CC1=O,-2.42%,–
CCC(OC(C)=O)C(CC(C)NC)(c1ccccc1)c1ccccc1 (stereo not given),–,15.8 µM (active)
CCN(CC)CCOC(=O)C(C)(c1ccccc1)c1ccccc1,-8.43%,–
c1ccc(CN2CCNCC2)cc1,-13% [at 178 µM],–
COC[C@@H](NC(C)=O)C(=O)NCc1ccccc1,–,inactive
CN(C)c1cc2c(cc1Sc1nc3c(N)nccc3n1CCNCC(C)(C)C)OCO2,–,2.24 µM (active)
CCOC(=O)Nc1ccc(NCc2ccc(F)cc2)cc1N,6.21%,–
O=c1[nH]oc2c1CCNC2,2.99%,–
O=C(Nc1ccc(Br)cc1)c1cc(Br)cc(Br)c1O,–,10.3 µM (active)
COP(=S)(OC)SCN1C(=O)c2ccccc2C1=O,-7.68%,–
CC(C)=CCN1CC[C@@]2(C)c3cc(O)ccc3C[C@@H]1[C@@H]2C,–,31.6 µM (active)
Cn1cc(C2=C(c3cn(C4CCN(Cc5ccccn5)CC4)c4ccccc34)C(=O)NC2=O)c2ccccc21,–,inactive
COP(=S)(OC)Oc1ccc(S(N)(=O)=O)cc1,-0.342%,–
CCC(=O)C(CCN(C)C)(c1ccccc1)c1ccccc1,-26.2%,–
COc1cccc(C(=O)CCN[C@@H](C)[C@H](O)c2ccccc2)c1,–,25.9 µM (active)
c1ccc2c(c1)sc1ccccc12,-0.145%,–
